From PubChem BioAssay AID1030 (National Center for Advancing Translational Sciences (NCATS), 2008)
Hit rate of the full screen: of about 220,000 compounds, about 16,000 (7.3%) were called active. About 25% were inconclusive and are not listed. The call rests on the fitted dose curve; in most records, active means well fitted inhibition curve with a large enough effect (not every such curve was filed as active); inconclusive means small, poorly fitted or top-dose-only effect, or another doubt; inactive means no such curve, though single readings can be large or run the other way. Many of the other results were omitted from the sample, so actives are more common in it than they were.

What follows are compounds tested against Aldehyde dehydrogenase 1A1 (Homo sapiens) (UniProt P00352) (assay: qHTS Assay for Inhibitors of Aldehyde Dehydrogenase 1 (ALDH1A1)). Conditions: Purified ALDH1A1, NADH fluorescence, propionaldehyde substrate; series mostly up to 75.3 µM.
Aldehyde dehydrogenase 1A1 (Homo sapiens), sequence (P00352 whole entry, looked up): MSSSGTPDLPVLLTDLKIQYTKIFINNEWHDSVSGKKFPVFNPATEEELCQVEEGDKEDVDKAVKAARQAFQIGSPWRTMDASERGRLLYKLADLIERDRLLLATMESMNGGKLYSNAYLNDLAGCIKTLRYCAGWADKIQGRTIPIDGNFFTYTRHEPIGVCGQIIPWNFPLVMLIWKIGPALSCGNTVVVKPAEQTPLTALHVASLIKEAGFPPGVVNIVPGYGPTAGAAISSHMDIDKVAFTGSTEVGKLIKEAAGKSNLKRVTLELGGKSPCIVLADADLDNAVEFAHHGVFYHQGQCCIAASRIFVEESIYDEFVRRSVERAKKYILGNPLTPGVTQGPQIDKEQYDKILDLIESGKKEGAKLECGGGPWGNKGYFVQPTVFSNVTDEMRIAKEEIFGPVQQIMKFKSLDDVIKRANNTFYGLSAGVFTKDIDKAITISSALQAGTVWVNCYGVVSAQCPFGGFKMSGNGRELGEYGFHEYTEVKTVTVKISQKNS
Potency means the concentration at half of the fitted maximal effect.

Potency, active:
COc1ccc(C(=O)NC(=O)CSc2nnc(-c3ccco3)n2-c2ccccc2)cc1 31.6 µM
COc1ccc(-n2c(=S)[nH]c3sc4c(c3c2=O)CCc2ccccc2-4)cc1 3.98 µM
COc1ccc(S(=O)(=O)N/N=C\c2ccc(OC)c(COc3ccc(C)cc3[N+](=O)[O-])c2)cc1 14.1 µM
CC(c1ccco1)N(C(=O)c1ccc(S(=O)(=O)N2CCCCC2)cc1)c1ccccn1 (centres undefined) 12.6 µM
CC(=C1C(=O)c2ccccc2C1=O)N1CCN(c2ccccn2)CC1 12.6 µM
CCOC(=O)c1cc2c(nc1NC(=S)Nc1ccccc1)CC(C)(CC)OC2 (centres undefined) 12.6 µM
CCN(CC(=O)NCCc1ccccc1)S(=O)(=O)c1ccccc1 35.5 µM
O=C(c1ccc(F)cc1)n1cc(C(=S)N2CCOCC2)c2ccccc21 31.6 µM
Cc1cc(-c2ccc(/C=N/n3cnnc3)o2)c([N+](=O)[O-])cc1C 10 µM
Cc1ccc(C(=O)CSc2nc3ccccc3c(=O)n2N)o1 28.2 µM
Cc1c(Cl)cccc1NC(=O)Nc1ccc(C(=O)N2CCCC2)cc1 20 µM
CN(C)/C=C1/Nc2ccccc2C1=O 25.1 µM
Cn1c(CC(=O)Nc2ccccc2)nnc1SCC(=O)c1ccccc1 7.08 µM
COc1ccc2[nH]c(C)c(CCN(Cc3cccs3)C(=S)Nc3ccccc3OC)c2c1 25.1 µM
O=C(c1ccco1)N1CCN(C(=O)C2c3ccccc3Oc3ccccc32)CC1 8.91 µM
CC1=C(C(=O)OC2CCCCC2)C(c2cccnc2)n2ncnc2N1 (centres undefined) 20 µM
CN1C=CC=C/C1=C1\SC(=S)N(Cc2ccccc2)C1=O 12.6 µM
Cc1ccc(CNC(=O)CCCNC(=O)c2ccc(Cl)cc2)n1C 28.2 µM
COc1ccccc1NC(=O)/C=C/C(N)=O 28.2 µM
CCc1cccc2c(=O)c(C(=O)NCCCOC)c[nH]c12 2 µM
COc1ccc(CC(=O)N[C@@H](CCSC)c2nc3ccccc3[nH]2)cc1 8.91 µM
CC(=O)Nc1ccc(NC(=O)CSc2nnc(COc3ccccc3C)n2CC2CCCO2)cc1 (centres undefined) 10 µM
Cc1nnc(CN(C)Cc2cn[nH]c2-c2ccc(-c3ccccc3)cc2)o1 12.6 µM

Potency, inactive:
O=C(CCN1C(=O)c2ccccc2C1=O)NCCCn1ccnc1
Cc1ccc2c(c1)C1CN(C)CCC1N2C(=S)Nc1ccc(OC(F)F)cc1 (centres undefined)
N#Cc1c(NC(=O)CCCl)sc2c1CCCCC2
CCOc1ccc(C2c3[nH]c4ccccc4c3CCN2Cc2cn(CC)nc2C)cc1 (centres undefined)
C#CCOCCOCCOCCNc1nc(N2CCN(C(=O)[C@H](Cc3ccc(O)cc3)n3cc(C(N)CC(C)C)nn3)CC2)nc(N2CCN(C(=O)[C@H](CCC(=O)O)n3cc(C(N)[C@H](C)CC)nn3)CC2)n1 (some centres undefined)
O=C1CC2(CC(c3ccc(Cl)cc3)=NO2)C(=O)N1c1ccccc1 (centres undefined)
S=C(NC1CCCCC1)NN1CCOCC1
c1ccc2c(c1)OCCOCCOCCO2
COc1ccc(NC(=O)CN(C)CC(=O)Nc2cccc(C(F)(F)F)c2)cc1
Cc1ccc(CN2CCN(Cc3ccc4ncccc4c3)CC2CCO)cc1 (centres undefined)
O=C(CN1CCN(c2ncccn2)CC1)Nc1ccccc1C(F)(F)F
Cc1cc(OCC(=O)NC2CCN(C)CC2)ccc1[N+](=O)[O-]
O=C(OCC(=O)N1CCN(C(=O)c2ccco2)CC1)c1ccccc1Cc1ccccc1
COCC1CCCN(Cc2cn[nH]c2-c2cc3ccccc3o2)C1 (centres undefined)
O=C1N/C(=C/c2cccn2-c2ccccc2)C(=O)N1c1cccc(Cl)c1
CCC(CC)C(=O)N1CC(=O)Nc2ccc(Br)cc2C1c1ccccc1 (centres undefined)
O=C(COc1ccc(S(=O)(=O)NCCc2ccccc2)cc1)N1CCCC1
Cc1cc(C(C)(C)C)cc(C)c1N
COc1ccc(CCNCC(O)Cn2ccc3ccccc32)cc1OC (centres undefined)
CSc1nnc(-c2ccc(C(F)(F)F)cn2)o1
Cn1cc(/C=C/C(=O)N2CCCC(C(=O)c3ccc(C(F)(F)F)cc3)C2)cn1 (centres undefined)
CCOc1cc(CNn2c(C)nnc2SCC(=O)NC(C)(C)C)ccc1OCC(=O)NC(C)(C)C
O=C(CN1CCOCC1)Nc1cc(Cl)ccc1Cl
CCCCCCCC/C=C\CCCCCCCC(=O)OC[C@H](CO)OC(C)=O
CN(C)S(=O)(=O)c1cccc(NC(=O)COC(=O)/C=C/c2cccs2)c1
CCc1nnc(NC(=O)CCCSc2nc3ccccc3[nH]2)s1
CSc1cc(C)[nH]c(=O)n1
CCOC(=O)C1=C(C)NC(=O)N(C(C)=O)C1c1ccc(Cl)cc1 (centres undefined)
O=C(Nc1ccc(Sc2ccc(Br)cc2)cc1)c1ccco1
Cc1ccc(SCCC(=O)Nc2cc(C)on2)cc1
CCOC(=O)CCCNC(=O)COC(=O)c1cc(Br)c(Br)s1
Cc1ccc(S(=O)(=O)NCCC(c2ccccc2)c2ccccc2)cc1C(=O)O
Cc1ccnc2nc(C(=O)OCC(=O)N(CC(C)C)CC(C)C)nn12
CCN(C(=O)COC(=O)c1cc(S(=O)(=O)N2CCc3ccccc32)ccc1OC)C1CCS(=O)(=O)C1 (centres undefined)
COc1cc(C(F)(F)F)c(C(=O)N(C)c2ccc(Cl)cc2)cn1
CNS(=O)(=O)c1ccc(NC(=O)C2CC(=O)N(c3ccc(Cl)cc3)C2)cc1 (centres undefined)
CC1CN(Cc2nc3c(c(=O)n(C)c(=O)n3C)n2Cc2cccc(Cl)c2)CC(C)O1 (centres undefined)
COc1ccccc1-n1ccnc1SCC(=O)NC(C)(C)C
CCCCSc1nc2ccccc2[nH]1
CCC(CC)C(=O)Nc1ccc(S(=O)(=O)Nc2nccs2)cc1
Cc1[nH]nc(SCC(=O)NCC(C)C)c1[N+](=O)[O-]
COc1ccc(NC(=S)Nc2ccc(S(N)(=O)=O)cc2)c(C)c1
COCCNC(=O)NC(=O)COC(=O)C1(c2ccc(Cl)cc2)CC1
CCN(CC(=O)NCc1cccs1)S(=O)(=O)c1ccc(NC(C)=O)cc1
CC(CC(=O)O)C(=O)c1ccc(Cl)c([N+](=O)[O-])c1 (centres undefined)
O=C(O)C1C2CC2CN1C(=O)c1ccc(Cl)cc1Cl (centres undefined)
CC(CCn1cccn1)NC(=O)CCc1nnc(CCc2ccccc2)o1 (centres undefined)
CC(O)c1cccc(NC(=O)Cc2cccc3ccccc23)c1 (centres undefined)
COc1cc(CCC(=O)OCC(=O)Nc2cccc(S(N)(=O)=O)c2)cc(OC)c1OC
CCC(C)NC(=O)CN(C1CCCCC1)S(C)(=O)=O (centres undefined)
COc1ccc(C2CC(c3cccs3)=NN2C(=O)CSc2nnc(N)s2)cc1OC (centres undefined)
Cc1ccc(SC(C)C(=O)NCc2ccc(F)cc2)cc1 (centres undefined)
CCOC(=O)CN1CCC(c2ccccc2)CC1
Cc1ccc(C(=O)NN(CCC#N)C2=NS(=O)(=O)c3ccccc32)cc1
Cc1ccc(O)c(NC(=S)NC(=O)COc2ccc(Br)cc2)c1
Cc1ccc(CN2CCN(Cc3ccc(OCCO)cc3)CC2CCO)o1 (centres undefined)
COc1ccc(NC(=O)c2cccc(NC(=O)c3ccco3)c2)c(OC)c1
CCCSc1ncccc1C(=O)O
C=CCn1c(SCC(=O)/C(C#N)=C(\C)N)nc2sc(C)c(C)c2c1=O
Cc1ccnc(N2C(=O)c3ccccc3C2Nc2ccc3c(c2)OCCO3)c1 (centres undefined)
CC(=O)c1ccc(NC(=S)NC(=O)CC(C)C)cc1
Cn1nnnc1SCc1cc(=O)[nH]c2ccccc12
CCN1CCC2(CCN(Cc3cn[nH]c3-c3ccc(OC)c(F)c3)C2)C1 (centres undefined)
O=C(O)c1n[nH]nc1-c1ccccc1
O=C(O)CCCCOn1ccnc1
Cc1ccc(NC(=O)OCc2cncs2)cc1
COc1ccc(C(=O)CN2C(=O)NC(C)(c3ccc(C)cc3)C2=O)cc1OC (centres undefined)
COC(=O)C1=C(C)Nc2ncnn2C1c1ccco1 (centres undefined)
O=C(CSc1n[nH]c(-c2cccnc2)n1)Nc1ccnc2ccccc12
O=C(CNC(=O)c1cc(=O)[nH]c2ccccc12)Nc1ccc(F)c(F)c1
O=C(NCCSc1ccccc1)c1ccco1
Cc1nc2ccc(C(=O)N3CCN(c4ccccc4)CC3)cc2s1
COc1cccc(OC)c1CN(C)C(=O)c1cnccc1C(F)(F)F
CC(NC(=O)CC1SC(N)=NC1=O)c1ccccc1 (centres undefined)
N#Cc1cccc(Nc2c3c(nc4ccccc24)CCCC3)c1
COCCN(C(=O)CCC(=O)Nc1nccs1)C(C(=O)NC(C)(C)C)c1ccc(Cl)cc1 (centres undefined)
O=C(NCc1csc(-c2cccs2)n1)C1CC1
CCOc1ccccc1Nc1ccc(C(=O)O)cc1[N+](=O)[O-]
CCC(C)NC(=O)c1ccccc1NC(=O)c1ccccc1N(C)S(C)(=O)=O (centres undefined)
O=C(c1cn2ccccc2n1)N1CCc2c([nH]c3ccccc23)C1c1ccccn1 (centres undefined)
O=C(N/N=C/c1ccccn1)c1ccc(S(=O)(=O)N2CCCCCC2)cc1
COc1ccc(C(=O)NNC(=S)NC(=O)c2ccccc2[N+](=O)[O-])cc1
COc1cc(C2CC(=O)c3cnc(NC(C)=O)nc3C2)cc(OC)c1OC (centres undefined)
Cc1cccc(N2CCN(C(=O)c3ccccc3NC(=O)C3CCCCC3C(=O)O)CC2)c1 (centres undefined)
CCN(CC)CCCNC(=O)c1ccc2c(=O)n(Cc3ccc4c(c3)OCO4)c(=S)[nH]c2c1
O=C(NCCc1ccccn1)c1cc(-c2ccc(Cl)cc2)nc2ccccc12
Cc1cc(C)cc(C(=O)N(CCc2ccccc2)C2=CC3CCC(C2)N3C)c1 (centres undefined)
CCn1c(SCC(=O)NCc2ccco2)nnc1-c1ccc(N)cc1
COc1ccc(N(CC(=O)NC2CCCC2)C(=O)CS(=O)CC(=O)Nc2ccc3c(c2)OCO3)cc1 (centres undefined)
COC(=O)c1c(C(=O)OC)c(-c2cccc(C)c2)n2c1CS(=O)C2 (centres undefined)
C=CCn1cnc2scc(-c3ccccc3)c2c1=O
